Source: PubChem BioAssay AID1159580 (chemical genetic matrix, 2015)
Where “and” joins values, the source holds several entries; their conditions need not be identical. Equal values may be shown once. Among all 5,500 compounds or so, about 2,000 (36%) were called active. Another 18% or so got no clear call; they are omitted. Cut-off read from the data, not from the text of the source: active = normalized growth mostly below about 0.91 (no sharp cut-off); inconclusive = no clear call, values can overlap the other calls; inactive = mostly above about 0.92. Some of the results follow.

Assay: chemical genetic growth profiling, strain panel (AID 1159580);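 note: tested at 20 µM; growth read once vehicle control cultures reached saturation at 30 °C; 1 = growth at the plate median or of vehicle wells; lower values mean less growth of the strain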
Details: S. cerevisiae deletion strains, growth OD

Measured: normalized growth

O=C(O)c1cccnc1C(=O)O
inactive: locus YAL013W, strain DEP1, active compounds read low 1.01 and 1.02 | locus YAL021C, strain ccr4, active compounds read low 1.02 | locus YAL026C, strain drs2, active compounds read low 1 | locus YAL030W, strain snc1, active compounds read low 0.999 | locus YAL040C, strain CLN3, active compounds read low 1.05 | locus YBL061C, strain skt5, active compounds read low 1 | locus YBR009C, strain hhf1, active compounds read low 1.03 | locus YBR021W, strain FUR4, active compounds read low 1.03 | locus YBR023C, strain chs3, active compounds read low 0.996 | locus YBR171W, strain sec66, active compounds read low 0.992 | locus YBR229C, strain ROT2, active compounds read low 1.03 | locus YBR231C, strain swc5, active compounds read low 1.04 | locus YBR279W, strain paf1, active compounds read low 0.998 | locus YCL011C, strain gbp2, active compounds read low 1.02 | locus YCL016C, strain dcc1, active compounds read low 1.01 | locus YCL029C, strain bik1, active compounds read low 0.991 | locus YCL061C, strain MRC1 (second series), active compounds read low 1 | locus YCL069W, strain vba3, active compounds read low 1 | locus YCR088W, strain abp1, active compounds read low 0.99 | locus YDL005C, strain med2, active compounds read low 0.98 | locus YDL035C, strain GPR1, active compounds read low 1.03 | locus YDL040C, strain nat1, active compounds read low 0.985 | locus YDL074C, strain BRE1, active compounds read low 1.07 | locus YDL101C, strain DUN1, active compounds read low 1.04 | locus YDL134C, strain PPH21, active compounds read low 1.03 | locus YDL185W, strain tfp1, active compounds read low 0.976 | locus YDL192W, strain arf1, active compounds read low 1 | locus YDR001C, strain nth1, active compounds read low 0.99 | locus YDR069C, strain doa4, active compounds read low 1 | locus YDR101C, strain arx1, active compounds read low 0.997 | locus YDR137W, strain rgp1, active compounds read low 1.01 | locus YDR150W, strain NUM1, active compounds read low 1.02 | locus YDR159W, strain sac3, active compounds read low 0.986 | locus YDR162C, strain NBP2, active compounds read low 1.02 | locus YDR195W, strain ref2 1.05 | locus YDR297W, strain sur2, active compounds read low 1 | locus YDR318W, strain mcm21, active compounds read low 0.997 | locus YDR334W, strain swr1, active compounds read low 0.979 | locus YDR335W, strain msn5, active compounds read low 1 | locus YDR363W, strain ESC2, active compounds read low 1.04 | locus YDR388W, active compounds read low 0.986 | locus YDR392W, strain spt3, active compounds read low 0.984 | locus YDR502C, strain sam2, active compounds read low 1.01 | locus YEL003W, strain gim4, active compounds read low 0.995 | locus YEL037C, strain rad23, active compounds read low 0.989 | locus YEL061C, strain CIN8 (second series), active compounds read low 0.979 | locus YEL061C, strain CIN8, active compounds read low 1.02 | locus YER002W, strain NOP16, active compounds read low 0.994 | locus YER015W, strain faa2, active compounds read low 1.01 | locus YER016W, strain bim1, active compounds read low 0.967 | locus YER110C, active compounds read low 1 | locus YER111C, strain swi4, active compounds read low 0.986 | locus YER155C, strain BEM2 (second series), active compounds read low 1.05 | locus YER155C, strain BEM2, active compounds read low 1.01 | locus YER167W, strain BCK2, active compounds read low 1.02 | locus YFR010W, strain ubp6, active compounds read low 1.03 | locus YGL078C, strain dbp3, active compounds read low 0.983 | locus YGL086W, strain mad1, active compounds read low 1.01 | locus YGL167C, strain pmr1, active compounds read low 1 | locus YGL173C, strain kem1, active compounds read low 1 | locus YGL227W, strain vid30, active compounds read low 0.972 | locus YGL240W, strain doc1, active compounds read low 1.01 | locus YGL248W, strain PDE1, active compounds read low 1.03 | locus YGL253W, strain hxk2, active compounds read low 1.01 | locus YGR078C, strain PAC10, active compounds read low 1.01 | locus YGR135W, strain pre9, active compounds read low 1.01 | locus YGR229C, strain SMI1, active compounds read low 1.04 | locus YGR252W, strain gcn5, active compounds read low 0.938 | locus YHR013C, strain ard1, active compounds read low 1 | locus YHR027C, strain rpn1, active compounds read low 1.02 | locus YHR030C, strain SLT2, active compounds read low 1.02 and 0.992 | locus YHR079C, strain IRE1 (second series), active compounds read low 0.981 | locus YHR079C, strain IRE1, active compounds read low 1 | locus YHR094C, strain hxt1, active compounds read low 0.983 | locus YHR129C, strain ARP1, active compounds read low 1.01 | locus YHR142W, strain chs7, active compounds read low 1.02 | locus YHR200W, strain rpn10, active compounds read low 0.984 | locus YIL066C, strain RNR3, active compounds read low 1.05 | locus YIL073C, strain SPO22, active compounds read low 1.01 | locus YIL125W, strain kgd1, active compounds read low 0.971 | locus YIR030C, strain dcg1, active compounds read low 0.998 | locus YJL092W, strain hpr5, active compounds read low 0.99 | locus YJL095W, strain BCK1 (second series), active compounds read low 1.01 | locus YJL095W, strain BCK1, active compounds read low 1.07 and 0.998 | locus YJL115W, strain asf1, active compounds read low 0.984 | locus YJL129C, strain trk1, active compounds read low 0.986 | locus YJL134W, strain LCB3, active compounds read low 1.01 | locus YJL154C, strain vps35, active compounds read low 0.998 | locus YJL164C, strain tpk1, active compounds read low 1.03 | locus YJL166W, strain qcr8, active compounds read low 1.03 | locus YJL168C, strain set2, active compounds read low 0.978 | locus YJL187C, strain SWE1 (second series), active compounds read low 1.05 | locus YJL187C, strain SWE1, active compounds read low 1 | locus YJR043C, strain POL32, active compounds read low 1.02
